Screens: PubChem BioAssay, National Center for Advancing Translational Sciences (NCATS)
The list is not random: actives were taken first. Their share in the collection is about 5.9%.
GLP1R inv ag: acts as inverse agonist at human GLP-1 receptor; Potency, µM (top dose mostly 38.3 µM), inactives show at the top dose activity change, negative = inhibition, hits mostly inhibitors; HEK293 GLP-1R CRE-luciferase, luminescence, 24 h; GLP-1R form is constitutively active; P43220; AID 624417; 410,000 compounds, 1.6% hits; also: % is scaled to controls: 0 for no effect and ±100 for the full control effect; nearly all actives have a fitted effect of over 55% in size
Target sequence (P43220 whole entry, looked up): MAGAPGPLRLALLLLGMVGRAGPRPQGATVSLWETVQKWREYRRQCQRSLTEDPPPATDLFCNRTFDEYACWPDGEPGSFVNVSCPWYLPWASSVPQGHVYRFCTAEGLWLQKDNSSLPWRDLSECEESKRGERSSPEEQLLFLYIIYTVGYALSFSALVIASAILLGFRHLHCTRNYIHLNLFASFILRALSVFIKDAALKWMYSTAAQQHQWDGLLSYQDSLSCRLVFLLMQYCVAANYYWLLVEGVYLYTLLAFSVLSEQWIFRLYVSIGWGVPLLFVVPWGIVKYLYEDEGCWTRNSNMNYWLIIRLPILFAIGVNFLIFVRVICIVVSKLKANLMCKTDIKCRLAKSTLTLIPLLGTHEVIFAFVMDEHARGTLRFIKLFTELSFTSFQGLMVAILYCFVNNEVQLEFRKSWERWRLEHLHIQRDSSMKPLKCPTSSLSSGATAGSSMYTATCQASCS
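Cells are plated, allowed 12 hours at 37 deg C, then treated with compounds for 24 hr before luciferase detection reagent is added and luminescence is read after 12 min at room temperature. The HEK293 line carries constitutively active GLP-1R with a cAMP-responsive reporter.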
GLP-1R agonist: agonists of human GLP-1 receptor. P43220. HEK293 GLP-1R CRE-luciferase, luminescence, 4-6 h; cells express a hypersensitive GLP-1R form. Potency, µM (highest dose often 45.6 µM), inactives show at the highest dose activation, usual class: activators. 380,000 compounds, 0.007% hits. AID 624172; also: % of control where 0% means no effect
GLP1R cytotox: cytotoxicity counter-screen for GLP-1 receptor inverse agonists; 410,000 compounds, 0.13% hits; Potency, µM (doses to about 38.3 µM), inactives show top-dose activity change, negative = inhibition, hits mostly inhibitors; HEK293 cAMP-luciferase reporter cells, luminescence, 24 h;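 also: loss of luciferase light is scored as toxicity; % is scaled to controls: 0 for no effect and ±100 for the full control effect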
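A 23 nL compound transfer followed 12 hours of cell culture at 37 deg C; exposure then lasted 24 hr. Luciferase assay detection reagent was dispensed and plates read for luminescence after a 12 min room-temperature wait.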
RORg inh: blocks mouse ROR gamma transcriptional activity; Potency, µM (series often up to 53.6 µM), without a hit: top-dose activity change, negative = inhibition, most hits filed as inhibitors; 310,000 compounds, 5.4% hits; AID 2551; Drosophila S2 Gal4-RORgamma UAS-luciferase reporter, 20 h; also: % is scaled to controls: 0 for no effect and ±100 for the full control effect; nearly all actives have a fitted effect of over 60% in size
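ROR gamma transcriptional activity was tracked as Gal4-UAS luciferase output in stably transfected Drosophila Schneider cells, with compound added 1 hr before 700 uM copper sulfate induction and a 20 hr ambient-temperature incubation.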
VP16 counter: inhibits Gal4-VP16 luciferase reporter, ROR gamma counter-screen. Drosophila S2 Gal4-VP16 UAS-luciferase, luminescence, 20 h. Potency, µM (doses to about 53.6 µM), inactives show at the highest dose activity, negative = inhibition, actives largely listed as inhibitors. 310,000 compounds, 3.5% hits. AID 2546;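 also: Gal4-VP16 expression switched on by copper sulfate through the metallothionein promoter; % is scaled to controls: 0 for no effect and ±100 for the full control effect; nearly all actives have a fitted effect of over 50% in size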
Starred values were filed as active, the others as inactive; u = inconclusive; x = not tested or not shown; [ ] = dose if it differs, or a comment. Calls follow the shape of the dose curve; as a rule, active = well fitted curve in the direction sought with a large enough effect; inconclusive = small, poorly fitted or top-dose-only effect, or another doubt; inactive = no such curve, though single readings can be large; an effect the other way counts as inactive or inconclusive. Potency is read from the fitted curve at half-maximal effect.

SMILES | GLP1R inv ag | GLP-1R agonist | GLP1R cytotox | RORg inh | VP16 counter
CCn1c(=O)cc(OCC(=O)NCc2ccco2)c2ccccc21 | -1% | -2% | -10% | 4% | 1%
C/C(CC(=O)Nc1ccc(N(C)C)cc1)=N\NC(=O)c1ccc(C(C)(C)C)cc1 | 9% | 1% | 1% | u | 4µM*
CC(=O)c1ccc(N2CCN(c3ncnc4onc(-c5ccc(Cl)cc5)c34)CC2)cc1 | u | 1% | -4% | x | x
CCC1=NN(C(=O)Cc2ccc([N+](=O)[O-])cc2)C(O)(C(C)(C)C)C1 (stereo not given) | 0% | -7% | 6% | 8.9µM* | -9%
COc1cc(N/N=C/c2ccc(N(C)C)cc2)ncn1 | u | -4% | 7% | u | u
COc1ccc(NC(=O)C(=O)Nc2cccc3ccccc23)c(OC)c1 | 27% | -11% | 26% | -24% | -9%
COc1ccc(-n2c(=O)c3c4c(sc3n(Cc3ccc(C(C)(C)C)cc3)c2=O)CCC4)c(OC)c1 | 6.3µM* | x | -3% | x | x
CO/N=C(/C(=O)N[C@@H]1C(=O)N2C(C(=O)OC(C)OC(C)=O)=C(COC(N)=O)CS[C@H]12)c1ccco1 (stereo not given in full) | x | 6% | x | x | x
CCCCCCCCCCCCCCCC[N+](C)(C)CCl | 3.5µM* | -27% | u | x | x
CCc1ccc(C(O)(CNCc2ccccc2)c2ccccc2)cc1 (stereo not given) | 11µM* | -5% | -17% | -19% | 13µM*
CN1CCC(N(C)S(=O)(=O)c2ccc(NC(=O)COc3cccc(C(F)(F)F)c3)cc2)CC1 | 11µM* | 2% | -1% | x | x
Cc1ccc(NC(=O)c2ccc(COc3ccc4c(c3)CCC4)cc2)c(C)c1 | 32% | 0% | 8% | 2.2µM* | 8.9µM*
CCn1c(NC(=O)c2ccccc2)nc2ccccc21 | u | 5% | 0% | 0.32µM* | 2.5µM*
O=C(c1ccco1)N1CCC2(CC1)CN(c1ccccn1)C2 | x | x | x | -15% | -22%
Cc1nn(C)c2c1c(-c1ccccc1)cc(=O)n2Cc1ccccc1C#N | -4% | x | 10% | x | x
Cc1ccc(OCC(=O)Nc2nnc(S(=O)(=O)N3CCc4ccccc43)s2)cc1 | -25% | x | 0% | x | x
CN1C(=O)CC2(C=CC(=O)C=C2OC(=O)c2ccccc2)c2ccccc21 (stereo not given) | x | x | x | 5% | -13%
O=C(N/N=C/c1cccn1-c1ccc([N+](=O)[O-])cc1)c1cccnc1 | -18% | -5% | u | u | 10µM*
N#CC1=C(Nc2ccccc2Cl)SC(c2ccccc2O)NC1=O (stereo not given) | 13% | -4% | -33% | 13µM* | u
c1ccc(-n2nnnc2Oc2cccc3cccnc23)cc1 | -15% | 5% | u | 7.1µM* | 4.5µM*
CCc1ccc(NC(=S)Nc2ccc3[nH]c(=O)[nH]c3c2)cc1 | 28% | 13% | 2% | 13µM* | -65%
Nc1nonc1-c1nc2ccccc2n1CC(=O)N/N=C\c1ccc(-c2ccc(Cl)cc2)o1 | 10µM* | 1% | 8% | -33% | 0%
O=S(=O)(c1ccccc1)c1nnn2c1nc(N1CCN(c3ccccc3)CC1)c1cc(Cl)ccc12 | 7% | x | 0% | x | x
O=C(Nc1nc2c(Cl)ccc(Cl)c2s1)C1CC1 | -7% | 9% | 1% | 11% | 3%
COc1ccc(N2CCN(C(=O)c3cc(S(=O)(=O)N4CCCCCC4)cn3C)CC2)cc1 | 6% | 1% | 4% | x | x
SMILES | GLP1R inv ag | GLP-1R agonist | GLP1R cytotox | RORg inh | VP16 counter
O=C(NCCc1ccc(Cl)cc1)C(=O)NCC(c1cccs1)S(=O)(=O)c1cccs1 (stereo not given) | 4% | x | -2% | x | x
CC(C)c1ccccc1NC(=O)COc1ccc(C(=O)NCCc2ccccc2)cc1 | u | 1% | u | u | 18µM*
O=[N+]([O-])c1ccc(C(c2sc3nc(-c4ccco4)nn3c2O)N2CCC3(CC2)OCCO3)cc1 (stereo not given) | 16% | x | -1% | x | x
CC(=NCCc1c(C)[nH]c2ccc(OC(F)(F)F)cc12)C1=C(O)CC(c2ccccc2)CC1=O (stereo not given) | u | 0% | 0% | 1% | 8%
CCCCNc1nc(C)nc2c1nc(-c1ccccc1)n2CCCN(CC)CC | x | x | x | -39% | -17%
Cc1cc(C(=O)Cn2cc(C(F)(F)F)ccc2=O)c(C)n1-c1ccccc1 | -27% | 12% | -26% | 17% | u
O=C(NCCc1ccccc1)C1CCCN(c2nc3ccccc3s2)C1 (stereo not given) | 10µM* | 8% | -7% | -7% | -14%
CCN(CC)CCn1c(=S)[nH]c2cc(C(=O)NCc3ccccc3Cl)ccc2c1=O | 24% | -2% | -8% | -14% | -4%
O=C(Nc1nc2n(n1)C(c1ccccc1)CC(c1ccc(Cl)cc1)N2)c1ccco1 (stereo not given) | u | -19% | -14% | 2.5µM* | 5µM*
CCn1c(=S)[nH]c2cc(Cl)ccc21 | 9% | 16% | 9% | 5.6µM* | 25µM*
O=C(Nc1cccc(Cl)c1)N(Cc1nc2ccccc2c(=O)[nH]1)C1CCCC1 | u | -3% | 11% | 14µM* | u
Cc1ccc(C)c(OCc2cc(C(=O)N(C)Cc3nccn3C)no2)c1 | -5% | 1% | -1% | -10% | -6%
Cc1ccc(NC(=O)CCC(=O)c2cccs2)nc1 | 13% | -26% | 7% | x | x
COc1ccccc1-c1noc(CCCC(=O)NC2CCCC2)n1 | -14% | 13% | 2% | -6% | 4%
COc1cccc(Cn2c(=O)c(-c3ccc(Cl)cc3)nc3cnc(OC)nc32)c1 | x | x | x | 1% | -2%
CCCNC(=O)c1csc(Nc2cccc3ccccc23)n1 | u | 12% | -6% | 25% | 0%
COc1ccc(CCNC(=S)Nc2ccc(C)cc2C)cc1 | u | 10% | u | 4µM* | 7.1µM*
COc1ccc(CCNc2nc(SCc3cccc(Cl)c3)nc3ccccc23)cc1OC | 2% | x | -7% | x | x
COc1ccc2[nH]c(C)c(CCNC(=S)Nc3ccc(F)cc3)c2c1 | u | -7% | -18% | 4µM* | 3.5µM*
CN(C)C(=O)/C(C#N)=C\c1cc(Br)c(Sc2ccc(Cl)cc2)o1 | u | -10% | 9% | u | 10µM*
NS(=O)(=O)O | x | x | x | 36% | -3%
CCOC(=O)Cc1c(C)nc2c(-c3ccccc3)cnn2c1C | 4% | 14% | 5% | 27% | -8%
Cc1cc(S(=O)(=O)N2CCOCC2)ccc1OCC(=O)Nc1ccccc1F | 6% | 0% | 16% | -28% | -1%
C=C(C(C)=O)C(O)c1ccc(C(F)(F)F)cc1 (stereo not given) | x | x | x | 5% | 3%
Cc1ccc(-c2nn(-c3ccccc3)cc2CNCc2ccccc2)cc1 | u | -2% | u | u | 14µM*
SMILES | GLP1R inv ag | GLP-1R agonist | GLP1R cytotox | RORg inh | VP16 counter
Fc1ccc(/C=N/Nc2nc3ccccc3[nH]2)cc1F | -17% | -3% | -17% | 7.9µM* | u
CCCCc1ccc(NC(=O)c2cc3c(=O)n4ccccc4nc3n2C)cc1 | 7% | x | -1% | x | x
CCn1cc(C2=NC(C)(C)CO2)c2ccccc21 | 0% | 15% | -17% | 20µM* | u
CCCCC1(Cc2ccc([N+](=O)[O-])cc2)C(=O)N(c2ccccc2)N(c2ccccc2)C1=O | u | -7% | -14% | u | 7.1µM*
COc1cccc(/C=C(/C(=O)OCC(N)=O)c2ccccc2)c1 | u | 8% | 8% | -23% | 5%
COc1ccc(/C=C/C(=O)Nc2ccccc2C(=O)O)cc1 | u | -1% | 8% | 7.9µM* | 10µM*
Cc1ccc2nc(-c3ccc(NC(=O)COC(=O)c4ccc([N+](=O)[O-])o4)cc3)sc2c1 | -21% | -5% | -2%[1.53 µM] | 0.1µM* | 5µM*
